Measurements published in PubChem BioAssay.
Activity calls are given as the source filed them.

Experiments:
[1] = small molecules captured by biotinylated probe aFSTL3 – biochemical, small-molecule microarray, fluorescence 635/667, stem cell growth factor project, primary screen (AID 1064); details: higher = more signal;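 note: measures binding of the biotinylated anti-FSTL3 antibody to printed compounds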
[2] = binders from COS7 lysate, DM2A8 probe, primary screen, torsin A project, cell lysate, small-molecule microarray, fluorescence 635/667 (AID 1065); details: higher = more signal, COS7 lysate expressing mutant human TOR1A
[3] = small molecules captured by biotinylated probe aFGF2 – biochemical, small-molecule microarray, fluorescence 635/667, stem cell growth factor project, primary screen (AID 1067); details: higher = more signal;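 note: measures binding of biotinylated aFGF2 protein to printed compounds on slides; z-score merges feature fluorescence and signal-to-noise across triplicate slides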
[4] = small molecules captured by biotinylated probe aFGF10 – biochemical, small-molecule microarray, fluorescence 635/667, stem cell growth factor project, primary screen (AID 1071); details: higher = more signal;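 note: score merges 667 nm spot intensity and signal to noise from triplicate slides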
[5] = molecular target: Neurogenic locus notch homolog protein 2 (Homo sapiens) (UniProt Q04721); test: small molecules binding Notch2 protein – biochemical, small-molecule microarray, 635 nm fluorescence, stem cell growth factors, primary screen (AID 1073); details: higher = more signal
Neurogenic locus notch homolog protein 2 (Homo sapiens), sequence (Q04721 whole entry, looked up, canonical isoform): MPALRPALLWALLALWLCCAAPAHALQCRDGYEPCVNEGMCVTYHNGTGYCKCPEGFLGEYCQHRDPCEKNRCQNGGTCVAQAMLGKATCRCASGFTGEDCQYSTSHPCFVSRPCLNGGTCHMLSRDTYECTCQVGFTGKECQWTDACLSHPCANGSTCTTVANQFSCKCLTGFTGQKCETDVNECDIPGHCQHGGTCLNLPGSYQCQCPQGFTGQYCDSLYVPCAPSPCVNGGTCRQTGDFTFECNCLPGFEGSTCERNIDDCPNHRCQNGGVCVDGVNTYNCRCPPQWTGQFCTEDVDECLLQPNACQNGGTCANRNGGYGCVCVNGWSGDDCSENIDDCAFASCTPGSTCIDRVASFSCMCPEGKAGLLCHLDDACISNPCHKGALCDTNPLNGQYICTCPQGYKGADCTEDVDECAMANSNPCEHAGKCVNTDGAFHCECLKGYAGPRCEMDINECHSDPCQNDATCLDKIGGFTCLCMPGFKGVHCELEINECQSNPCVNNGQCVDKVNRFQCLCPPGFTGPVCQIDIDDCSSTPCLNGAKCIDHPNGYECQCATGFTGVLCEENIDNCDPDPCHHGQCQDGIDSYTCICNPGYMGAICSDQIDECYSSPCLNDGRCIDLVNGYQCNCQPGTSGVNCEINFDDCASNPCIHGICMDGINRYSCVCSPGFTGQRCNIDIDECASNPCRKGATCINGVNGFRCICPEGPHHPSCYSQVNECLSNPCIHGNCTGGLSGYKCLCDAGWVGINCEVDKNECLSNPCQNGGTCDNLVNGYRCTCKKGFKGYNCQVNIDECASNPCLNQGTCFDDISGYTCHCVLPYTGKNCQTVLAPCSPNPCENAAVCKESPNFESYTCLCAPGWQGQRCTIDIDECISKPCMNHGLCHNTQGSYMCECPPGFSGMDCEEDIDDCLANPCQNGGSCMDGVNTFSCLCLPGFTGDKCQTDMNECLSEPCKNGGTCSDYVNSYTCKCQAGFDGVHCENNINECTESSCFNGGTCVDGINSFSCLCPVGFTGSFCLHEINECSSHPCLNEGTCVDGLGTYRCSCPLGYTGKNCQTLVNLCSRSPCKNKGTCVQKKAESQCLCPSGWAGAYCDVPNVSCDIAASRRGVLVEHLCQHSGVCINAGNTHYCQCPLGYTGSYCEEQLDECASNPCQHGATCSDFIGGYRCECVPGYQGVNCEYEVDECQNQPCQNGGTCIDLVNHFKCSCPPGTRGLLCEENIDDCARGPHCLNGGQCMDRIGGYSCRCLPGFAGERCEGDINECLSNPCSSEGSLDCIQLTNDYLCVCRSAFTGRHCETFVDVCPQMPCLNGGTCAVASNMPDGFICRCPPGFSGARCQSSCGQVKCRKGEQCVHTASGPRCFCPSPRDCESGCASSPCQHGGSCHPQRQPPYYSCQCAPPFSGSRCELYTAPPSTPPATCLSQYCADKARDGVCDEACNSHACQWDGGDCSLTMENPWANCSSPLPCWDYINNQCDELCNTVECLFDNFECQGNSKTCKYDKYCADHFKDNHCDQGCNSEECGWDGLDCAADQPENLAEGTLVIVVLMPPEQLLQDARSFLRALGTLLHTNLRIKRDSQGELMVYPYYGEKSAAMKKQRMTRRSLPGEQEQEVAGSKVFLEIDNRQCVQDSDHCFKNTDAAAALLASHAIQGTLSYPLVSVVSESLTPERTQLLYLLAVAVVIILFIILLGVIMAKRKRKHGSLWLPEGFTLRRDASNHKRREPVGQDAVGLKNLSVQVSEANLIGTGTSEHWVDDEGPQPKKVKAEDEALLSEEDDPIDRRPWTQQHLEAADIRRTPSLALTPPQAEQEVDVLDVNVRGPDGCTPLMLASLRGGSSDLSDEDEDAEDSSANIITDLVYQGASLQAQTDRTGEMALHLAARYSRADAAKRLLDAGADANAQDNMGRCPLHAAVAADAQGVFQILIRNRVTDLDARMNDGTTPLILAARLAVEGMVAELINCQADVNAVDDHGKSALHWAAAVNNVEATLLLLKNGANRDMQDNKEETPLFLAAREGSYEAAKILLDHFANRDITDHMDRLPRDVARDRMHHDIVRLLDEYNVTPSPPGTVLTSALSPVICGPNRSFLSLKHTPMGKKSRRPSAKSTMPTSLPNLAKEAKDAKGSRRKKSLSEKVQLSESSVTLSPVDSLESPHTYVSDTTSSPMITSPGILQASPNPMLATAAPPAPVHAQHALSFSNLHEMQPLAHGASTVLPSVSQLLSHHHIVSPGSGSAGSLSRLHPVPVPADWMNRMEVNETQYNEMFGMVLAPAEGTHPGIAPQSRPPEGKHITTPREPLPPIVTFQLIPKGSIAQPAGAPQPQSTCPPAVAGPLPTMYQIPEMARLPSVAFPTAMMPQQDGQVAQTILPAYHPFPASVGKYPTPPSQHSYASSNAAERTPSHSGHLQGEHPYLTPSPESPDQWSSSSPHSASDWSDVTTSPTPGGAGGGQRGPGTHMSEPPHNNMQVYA

[6] = molecular target: Pro-neuregulin-1, membrane-bound isoform (Homo sapiens) (UniProt Q02297); test: small molecules binding neuregulin-1 protein – biochemical, small-molecule microarray, fluorescence 635/667, psychiatric disease protein project, primary screen (AID 1075); details: NRG1 binding, 635 nm fluorescence, higher = more signal;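 note: score combines 667 nm spot fluorescence with signal to noise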
Pro-neuregulin-1, membrane-bound isoform (Homo sapiens), sequence (Q02297 whole entry, looked up, the tested form may be a part, canonical isoform): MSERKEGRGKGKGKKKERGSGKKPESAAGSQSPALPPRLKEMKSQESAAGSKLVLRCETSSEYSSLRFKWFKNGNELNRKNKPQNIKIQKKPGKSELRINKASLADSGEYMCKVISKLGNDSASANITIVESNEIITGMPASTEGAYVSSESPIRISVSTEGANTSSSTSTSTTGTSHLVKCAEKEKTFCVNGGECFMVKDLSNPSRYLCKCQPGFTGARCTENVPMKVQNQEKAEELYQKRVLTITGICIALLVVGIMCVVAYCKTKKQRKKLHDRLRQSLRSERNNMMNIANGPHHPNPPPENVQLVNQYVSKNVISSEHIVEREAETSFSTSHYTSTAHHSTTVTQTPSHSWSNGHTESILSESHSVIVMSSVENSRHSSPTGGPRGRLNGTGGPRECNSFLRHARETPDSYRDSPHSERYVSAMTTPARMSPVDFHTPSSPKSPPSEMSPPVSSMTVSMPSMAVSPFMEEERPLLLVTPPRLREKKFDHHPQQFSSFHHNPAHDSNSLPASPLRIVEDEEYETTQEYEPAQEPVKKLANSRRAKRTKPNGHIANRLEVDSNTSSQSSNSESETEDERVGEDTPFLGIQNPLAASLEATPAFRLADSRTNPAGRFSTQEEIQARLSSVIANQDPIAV

[7] = system: Neuregulin-1 EGF-like domain; test: small molecules binding NRG1 EGF domain – biochemical, small-molecule microarray, 635 nm fluorescence, primary screen (AID 1081); details: higher = more signal;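 note: binding of the protein to compounds printed on small-molecule microarray slides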
[8] = FRG1 expression reporter modulators in myotubes – cell-based, C2C12 myotubes, firefly/Renilla luciferase, luminescence, FRG1 inhibition for FSHD, primary screen (AID 1084); details: FRG1 promoter luciferase, higher = more signal, called active from +8 up or from −8 down
[9] = small molecules captured by biotinylated probe aFST – biochemical, small-molecule microarray, fluorescence 635/667, stem cell growth factor project, primary screen (AID 1086); details: higher = more signal;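 note: score merges 667 nm fluorescence with signal-to-noise of each printed compound spot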
[10] = binders of probe aHhip on microarray, primary screen, stem cell growth factor project, biochemical, small-molecule microarray, fluorescence 635/667 (AID 1087); details: higher = more signal;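 note: score merges spot fluorescence at 667nm with spot signal to noise ratio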

Row | Compound | composite z-score [1] | composite z-score [2] | composite z-score [3] | composite z-score [4] | composite z-score [5] | composite z-score [6] | composite z-score [7] | z-score [8] | composite z-score [9] | composite z-score [10]
1 | CC[C@@H](c1ccccc1)n1c(=O)n2n(c1=O)[C@H]1[C@H](O)[C@@H]3O[C@@H]3C(=NOCC=C(C)CCC=C(C)C)[C@H]1CC2 | -0.415 | 0.138 | -0.102 | 0.471 | 0.8 | 0.8 | 0.89 | -0.0545 (inactive) | 0.572 | -0.169
2 | COC(=O)[C@H](C)NC(=O)CCC1CC(OC(=O)NCc2cccc3ccccc23)CC2(CCCC(COC(=O)NCCc3ccc(Cl)cc3)O2)O1 (stereo not given in full) | -0.489 | -0.0486 | -0.0788 | 0.487 | 1.09 | 0.567 | 0.73 | 1.93 (inactive) | 0.171 | -0.0994
3 | CCc1cc2c(nc1CC)CCN(CCC(C)=NOC[C@@H](O)COCc1ccco1)C2 | 0.394 | 2.81 | -0.105 | 0.0103 | 0.95 | -0.38 | 1.36 | 1.16 (inactive) | 2.06 | 0.382
4 | O=C1[C@H]2[C@H]3[C@H](O)[C@H](O)CC(=NO[C@@H]4O[C@H](CO)[C@@H](O)[C@H](O)[C@H]4O)[C@@H]3CC[C@H]2C(=O)N1c1ccc(F)cc1F | -0.383 | 1.17 | -0.125 | 0.442 | 0.482 | -0.141 | 0.386 | 1.06 (inactive) | 0.0076 | 0.2
5 | Cc1cc2c(c(=O)o1)[C@H](O)[C@H]1O[C@H]1C2=O | 0.0331 | 0.357 | -0.175 | 0.118 | 0.749 | -0.262 | 0.12 | -0.924 (inactive) | -0.0853 | -0.0994
6 | CCN1C(=O)[C@H]2[C@H]3[C@H](O)C=CC(=O)[C@@H]3CC[C@H]2C1=O | -0.456 | 0.236 | -0.0744 | 0.393 | 0.602 | -0.132 | 0.226 | 0.669 (inactive) | 0.243 | 0.312
7 | CN(C)CCCNC(=O)[C@@H]1c2ccccc2C(=O)N(Cc2cc(F)cc(C(F)(F)F)c2)[C@H]1c1ccc(CO)cc1 | 1.11 | 1.01 | -0.0692 | -0.436 | 0.102 | 1.33 | 1.36 | -1.19 (inactive) | -0.186 | 0.316
8 | CO[C@@H]1COC(=O)CCC[C@@H](C)[C@H](OC)COC(=O)CCC[C@H]1C | -0.298 | 0.743 | -0.0982 | 0.219 | 0.633 | -0.63 | 0.176 | 0.462 (inactive) | 0.561 | 0.369
9 | O=C(NN=C1C[C@@H](O)[C@@H](O)[C@@H]2[C@@H]3C(=O)N(c4cccc(Oc5ccccc5)c4)C(=O)[C@@H]3CC[C@H]12)OCc1ccccc1 | -0.0678 | 0.249 | -0.101 | 0.0108 | 0.176 | 0.301 | -0.533 | 0.723 (inactive) | 0.182 | -0.249
10 | CC(C)=NOCc1ccc(-c2cc(-c3ccccc3)no2)cc1 | -0.474 | -0.191 | -0.0788 | 0.241 | 0.29 | -0.225 | 0.123 | -0.172 (inactive) | 0.0003 | -0.0296
11 | CN(C)c1ccc(C(O)C2C=CC3C(=O)N(c4ccccc4)C(=O)C3N2Nc2ccccc2F)cc1 (stereo not given) | 0.357 | -0.159 | -0.0422 | 0.208 | 1.46 | 0.86 | 1.25 | 3.64 (inactive) | 0.957 | -0.212
12 | CC(C)=CCCC(C)=CCON=C1C[C@@H](O)[C@@H](O)[C@@H]2[C@@H]3C(=O)N(C[C@@H]4CCCO4)C(=O)[C@@H]3CC[C@@H]12 | -0.518 | 1 | -0.134 | 0.84 | 0.449 | 0.614 | 1.08 | -0.24 (inactive) | 0.28 | 0.0749
13 | C=CC[C@@H]1C=C[C@H](ON=Cc2ccc(C(=O)N3[C@H](c4ccc(C)cc4)[C@@H](C)CC[C@H]3C(=O)OC)cc2)[C@@H](CO)O1 | -0.482 | 0.835 | -0.0687 | 0.304 | 0.842 | 0.0373 | 0.586 | 0.274 (inactive) | 0.108 | -0.0994
14 | COC(=O)c1c(CC[C@@H](CO)NC(=O)N[C@H](Cc2ccccc2)Cn2cc(-c3ccccc3N)nn2)oc(C(C)=O)c1C(=O)OC | 0.718 | 0.799 | 0.241 | 0.465 | 0.269 | 0.939 | 0.71 | -0.52 (inactive) | 0.914 | 0.176
15 | COCCOC(=O)N1C(=O)[C@@]2(c3ccccc31)[C@H](C(N)=O)[C@H]1C(=O)O[C@H](c3ccccc3)[C@H](c3ccccc3)N1[C@@H]2c1ccccc1OCCO | 0.0407 | 1.67 | 0.147 | 0.937 | 0.899 | 1.42 | 1.11 | -0.732 (inactive) | 0.521 | 0.234
16 | N#Cc1ccc(NN2C(C(O)c3cc(C(F)(F)F)cc(C(F)(F)F)c3)C=CC3C(=O)N(c4ccccc4)C(=O)C32)cc1 (stereo not given) | 0.0678 | 0.517 | 0.116 | 0.668 | 1.27 | 1.97 | 1.22 | 0.474 (inactive) | 0.785 | 0.357
17 | c1ccc(C2NCCc3c2[nH]c2ccccc32)cc1 (stereo not given) | 0.136 | 0.548 | 0.0183 | 0.0913 | -0.443 | 0.464 | 0.233 | -0.151 (inactive) | -0.16 | -0.128

Row | Compound | composite z-score [1] | composite z-score [2] | composite z-score [3] | composite z-score [4] | composite z-score [5] | composite z-score [6] | composite z-score [7] | z-score [8] | composite z-score [9] | composite z-score [10]
18 | C[C@@H]1C=CCC(=O)OC[C@H](C)C(=O)N2CCC[C@H]2C(=O)OC1 | -0.586 | 2.45 | -0.178 | 0.349 | 0.285 | -0.824 | 1.04 | 0.465 (inactive) | 0.165 | -0.0296
19 | CC(CCC(=O)OC[C@H]1O[C@H](C#Cc2ccccc2)C=C[C@@H]1Oc1ccc(C)cc1)=NOC[C@@H](O)[C@H]1O[C@@H]2OC(C)(C)O[C@@H]2[C@H]1O | -0.378 | -0.587 | -0.229 | -0.44 | -0.836 | -0.116 | -0.0458 | 0.0054 (inactive) | -0.865 | -0.172
20 | COC(=O)[C@@H]1N=C(c2ccc(OCCCO)cc2)O[C@@H]1c1ccccc1N=[N+]=[N-] | 1.64 | 0.308 | -0.006 | -0.282 | 0.124 | 1.79 | 1.18 | 3.42 (inactive) | 0.864 | 0.189
21 | CC(C)C[C@@H]1NC(=O)[C@H]2C[C@@H](C(=O)NCCCCCCN(C)C)[C@@H](c3cccc(OCCO)c3)N2C1=O | 0.293 | 1.55 | -0.0173 | 0.789 | 0.873 | 0.528 | 0.781 | 3.77 (inactive) | 0.256 | -0.156
22 | CO[C@@H]1COC(=O)CC=C[C@@H](C)[C@H](OC)COC(=O)[C@H](COCc2ccccc2)NC(=O)CC=C[C@H]1C | 0.0122 | 0.843 | -0.0775 | -0.0228 | -0.0992 | -0.673 | -0.831 | -0.886 (inactive) | -0.455 | -0.0618
23 | O=C1C[C@@H](O)[C@@H](O)[C@@H]2[C@@H]3C(=O)N(c4ccc(F)cc4F)C(=O)[C@@H]3CC[C@@H]12 | -0.416 | 0.267 | -0.122 | 0.315 | 0.627 | 0.0489 | 0.823 | 0.25 (inactive) | 0.153 | 0.144
24 | CCOC(=O)[C@H](CC(C)C)NC(=O)CCC1CC(OC(=O)NCc2cccc3ccccc23)CC2(CCCC(COC(=O)NCCN3CCOCC3)O2)O1 (stereo not given in full) | -0.589 | 0.393 | -0.0788 | 0.497 | 0.999 | 0.442 | 0.983 | 0.986 (inactive) | 0.112 | 0.0176
25 | CCOC(=O)[C@H](Cc1ccccc1)NC(=O)CCC1CC(OC(=O)NCc2ccc3c(c2)OCO3)CC2(CCCC(COC(=O)NCC3CCCCC3)O2)O1 (stereo not given in full) | -0.632 | 0.247 | -0.0775 | 0.256 | 1.19 | 0.306 | 1.04 | 1.2 (inactive) | 1.27 | -0.0994
26 | O=C1C[C@]2(c3ccc([N+](=O)[O-])cc3)C(=O)N(CCN3CCOCC3)c3cc(CO)ccc3[C@H]2N1CC12CC3CC(CC(C3)C1)C2 | -0.0111 | -0.624 | -0.103 | -0.164 | -0.35 | 1.38 | -0.273 | 0.103 (inactive) | 0.337 | 0.312
27 | C=C(/C(=C/C[C@@H](OC(=O)c1ccncc1)c1ccc(OCCO)cc1)c1cnc2ccccc2c1)C(C)C | -0.342 | -0.0128 | -0.186 | 0.128 | 0.772 | 0.562 | 0.694 | -2.27 (inactive) | 0.201 | 0.0206
28 | C=CC[C@@H]1C=C[C@H](ON=C[C@@H](OC)[C@H](C)C=CCC(=O)OC)[C@@H](CO)O1 | -0.147 | 0.827 | -0.0493 | 0.223 | -0.203 | 0.161 | 0.528 | 0.813 (inactive) | 0.0886 | -0.0346
29 | C=C(/C(=C/C[C@H](OC(C)=O)c1ccc(OCCO)cc1)c1cnc2ccccc2c1)C(C)C | -0.195 | 0.214 | -0.122 | 1.11 | 1.01 | 0.69 | 1 | 0.372 (inactive) | 0.182 | -0.333
30 | CC(=O)OC[C@H]1O[C@H](CCON=C(C)CCN2CCc3nc(-c4ccccc4)c(-c4ccccc4)cc3C2)C=C[C@@H]1OC(C)=O | -0.195 | 0.472 | -0.119 | 0.173 | 0.0174 | 0.266 | 0.454 | 1.23 (inactive) | -0.105 | 0.0749
31 | COCCCNC(=O)[C@@]1(Sc2ccc(C)cc2)CC(=O)N(Cc2ccccc2)[C@@H]1c1ccc(CO)cc1I | 0.438 | 0.258 | 0.193 | -0.134 | -0.895 | 1.38 | -0.118 | -0.646 (inactive) | 0.458 | 0.0327
32 | O=C(CS)NCCCCCNC(=O)[C@@H]1C[C@@H]2C(=O)N[C@@H](Cc3ccccc3)C(=O)N2[C@@H]1c1ccc(O)cc1 | 0.154 | 0.524 | -0.0766 | 0.435 | -0.138 | 0.67 | 1.36 | 1.2 (inactive) | 0.0658 | -0.0994
33 | O=C1CCCC2OC12C(O)CCc1ccccc1 (stereo not given) | -0.555 | 0.475 | -0.166 | 0.411 | 0.455 | -0.333 | -0.251 | 0.42 (inactive) | -0.0128 | -0.226
34 | COC(=O)CC=C[C@@H](C)[C@H](OC)c1ccccc1Br | -0.297 | 1.46 | -0.0514 | 0.178 | 0.119 | -0.171 | -0.26 | 1.08 (inactive) | -0.155 | 0.275
